# PMC7862700, “An all-to-all approach to the identification of sequence-specific readers for epigenetic DNA modifications on cytosine”
# Experiments:
# Test in all cases: DAPPL (digital affinity profiling via proximity ligation, sequencing); 10 mM Tris-HCl pH 7.5, 50 mM NaCl, 1 mM DTT, 4% glycerol, room temperature, 30 min; GST-TFs on glutathione beads, 16-mer random dsDNA library, 0.1% formaldehyde crosslink after washing; high values mean tight binding
# [1] = target: T1, FEV (Homo sapiens, UniProt Q99581 1-238); settings: protein: recombinant; tags: N-terminal GST; dsDNA, one strand shown
# T1 sequence: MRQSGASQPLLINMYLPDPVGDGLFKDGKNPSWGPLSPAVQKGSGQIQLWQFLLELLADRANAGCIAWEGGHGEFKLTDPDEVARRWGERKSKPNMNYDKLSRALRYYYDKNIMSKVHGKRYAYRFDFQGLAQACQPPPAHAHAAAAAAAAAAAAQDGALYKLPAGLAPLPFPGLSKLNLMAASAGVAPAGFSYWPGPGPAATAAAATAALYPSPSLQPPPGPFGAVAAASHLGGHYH
# Outline: (§1)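 A tag-only sample was pooled with DNA-barcoded human transcription factors that had been expressed in yeast as GST fusions and captured on glutathione beads. The pools were incubated for 30 min at room temperature with 200 nmole of a random double-stranded 16-mer DNA library in Tris/NaCl/DTT/glycerol buffer, then washed, crosslinked with 0.1% formaldehyde, proximity-ligated (BsaI/T4 ligase, 1 h, 37 °C), PCR-amplified and sequenced on an Illumina NextSeq500. Binding signal is each hexamer's read frequency for a factor divided by its frequency for the tag-only sample.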
# [2] = target: ETV5 (Homo sapiens, UniProt P41161 1-510); settings: protein: recombinant; tags: N-terminal GST; dsDNA, one strand shown
# Sequence of ETV5 (P41161 whole entry): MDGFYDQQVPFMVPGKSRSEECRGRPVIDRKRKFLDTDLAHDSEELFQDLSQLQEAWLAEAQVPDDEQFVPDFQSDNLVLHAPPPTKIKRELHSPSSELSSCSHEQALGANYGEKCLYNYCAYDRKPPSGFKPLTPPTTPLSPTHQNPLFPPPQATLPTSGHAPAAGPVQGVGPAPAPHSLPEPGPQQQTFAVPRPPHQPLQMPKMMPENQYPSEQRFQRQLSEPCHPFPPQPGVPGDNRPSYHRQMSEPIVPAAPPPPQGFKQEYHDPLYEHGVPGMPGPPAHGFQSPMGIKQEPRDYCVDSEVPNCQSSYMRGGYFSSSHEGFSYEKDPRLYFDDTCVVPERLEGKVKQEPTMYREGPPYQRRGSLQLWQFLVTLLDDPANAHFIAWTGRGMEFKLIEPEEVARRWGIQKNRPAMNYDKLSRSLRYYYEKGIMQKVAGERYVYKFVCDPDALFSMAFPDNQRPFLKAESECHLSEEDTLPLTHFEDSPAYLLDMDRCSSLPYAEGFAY
# Outline: as §1
# [3] = target: HSF1 (Homo sapiens, UniProt Q00613 1-529); settings: protein: recombinant; tags: N-terminal GST; chain copies: 3; dsDNA, one strand shown
# Sequence of HSF1 (Q00613 whole entry): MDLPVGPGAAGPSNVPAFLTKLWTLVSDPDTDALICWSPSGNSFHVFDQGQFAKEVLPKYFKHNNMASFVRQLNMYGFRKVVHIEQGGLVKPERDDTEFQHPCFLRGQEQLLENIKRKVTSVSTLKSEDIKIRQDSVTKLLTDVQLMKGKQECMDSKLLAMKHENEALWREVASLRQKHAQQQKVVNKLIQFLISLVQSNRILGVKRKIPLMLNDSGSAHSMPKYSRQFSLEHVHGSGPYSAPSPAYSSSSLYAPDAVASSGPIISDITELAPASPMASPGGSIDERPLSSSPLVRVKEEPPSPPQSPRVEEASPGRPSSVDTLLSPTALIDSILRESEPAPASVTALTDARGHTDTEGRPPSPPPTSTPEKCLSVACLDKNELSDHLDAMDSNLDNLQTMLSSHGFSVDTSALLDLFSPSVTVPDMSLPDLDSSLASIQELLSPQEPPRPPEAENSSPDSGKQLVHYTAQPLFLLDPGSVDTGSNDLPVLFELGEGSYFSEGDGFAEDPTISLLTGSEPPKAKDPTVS
# Outline: as §1
# [4] = target: T2, SPIC (Homo sapiens, UniProt Q8N5J4 1-248); settings: protein: recombinant; tags: N-terminal GST; dsDNA, one strand shown
# T2 sequence: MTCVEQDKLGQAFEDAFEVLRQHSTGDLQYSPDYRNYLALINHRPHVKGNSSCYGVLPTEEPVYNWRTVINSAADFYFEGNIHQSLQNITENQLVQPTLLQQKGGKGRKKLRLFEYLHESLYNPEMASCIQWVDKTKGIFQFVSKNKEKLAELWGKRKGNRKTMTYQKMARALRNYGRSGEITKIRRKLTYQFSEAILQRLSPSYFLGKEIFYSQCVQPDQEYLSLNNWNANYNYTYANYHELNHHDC
# Outline: as §1
# [5] = target: ELF4 (Homo sapiens, UniProt Q99607 1-663); settings: protein: recombinant; tags: N-terminal GST; dsDNA, one strand shown
# Sequence of ELF4 (Q99607 whole entry): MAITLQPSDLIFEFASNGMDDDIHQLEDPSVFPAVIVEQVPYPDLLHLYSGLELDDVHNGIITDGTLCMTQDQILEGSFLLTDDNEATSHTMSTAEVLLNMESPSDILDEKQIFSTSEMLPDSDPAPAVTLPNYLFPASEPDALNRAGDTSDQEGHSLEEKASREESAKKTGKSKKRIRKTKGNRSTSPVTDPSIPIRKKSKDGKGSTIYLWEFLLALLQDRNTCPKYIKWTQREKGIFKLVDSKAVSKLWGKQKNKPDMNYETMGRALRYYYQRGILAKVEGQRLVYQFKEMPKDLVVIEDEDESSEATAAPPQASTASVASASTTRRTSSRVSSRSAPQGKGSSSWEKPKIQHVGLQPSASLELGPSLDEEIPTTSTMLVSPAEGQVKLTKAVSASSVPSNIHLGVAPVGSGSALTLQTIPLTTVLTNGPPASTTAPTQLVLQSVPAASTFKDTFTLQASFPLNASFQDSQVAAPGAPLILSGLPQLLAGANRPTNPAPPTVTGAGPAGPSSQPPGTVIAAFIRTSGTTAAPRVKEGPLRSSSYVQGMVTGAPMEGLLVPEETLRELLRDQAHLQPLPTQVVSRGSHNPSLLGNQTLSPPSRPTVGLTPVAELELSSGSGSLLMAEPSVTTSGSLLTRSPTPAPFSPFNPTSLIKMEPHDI
# Outline: as §1
# [6] = target: T3, ELK4 (Homo sapiens, UniProt P28324-2 1-405); settings: protein: recombinant; tags: N-terminal GST; dsDNA, one strand shown
# T3 sequence: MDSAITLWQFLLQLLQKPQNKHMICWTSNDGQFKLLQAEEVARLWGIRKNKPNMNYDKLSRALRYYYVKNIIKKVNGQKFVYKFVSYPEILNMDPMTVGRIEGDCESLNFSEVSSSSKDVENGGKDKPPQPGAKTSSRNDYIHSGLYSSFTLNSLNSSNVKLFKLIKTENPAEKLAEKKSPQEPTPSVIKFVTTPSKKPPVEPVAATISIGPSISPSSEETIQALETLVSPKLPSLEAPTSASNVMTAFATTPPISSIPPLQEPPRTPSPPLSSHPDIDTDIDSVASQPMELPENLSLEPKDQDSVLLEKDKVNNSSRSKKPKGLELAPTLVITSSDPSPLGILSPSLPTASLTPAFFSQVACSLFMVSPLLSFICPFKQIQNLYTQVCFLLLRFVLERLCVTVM
# Outline: as §1
# [7] = target: T4, ETV2 (Homo sapiens, UniProt O00321 1-342); settings: protein: recombinant; tags: N-terminal GST; dsDNA, one strand shown
# T4 sequence: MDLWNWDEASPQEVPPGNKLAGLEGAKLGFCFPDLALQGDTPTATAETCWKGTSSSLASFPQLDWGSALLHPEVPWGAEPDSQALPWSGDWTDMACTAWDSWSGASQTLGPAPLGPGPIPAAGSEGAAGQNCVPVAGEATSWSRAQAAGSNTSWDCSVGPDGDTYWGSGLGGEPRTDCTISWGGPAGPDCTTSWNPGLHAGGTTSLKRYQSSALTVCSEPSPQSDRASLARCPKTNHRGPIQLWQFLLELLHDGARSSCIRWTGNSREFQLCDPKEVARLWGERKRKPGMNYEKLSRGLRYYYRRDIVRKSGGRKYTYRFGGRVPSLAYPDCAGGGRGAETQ
# Outline: as §1
# [8] = target: T5, ELF3 (Homo sapiens, UniProt P78545 1-371); settings: protein: recombinant; tags: N-terminal GST; dsDNA, one strand shown
# T5 sequence: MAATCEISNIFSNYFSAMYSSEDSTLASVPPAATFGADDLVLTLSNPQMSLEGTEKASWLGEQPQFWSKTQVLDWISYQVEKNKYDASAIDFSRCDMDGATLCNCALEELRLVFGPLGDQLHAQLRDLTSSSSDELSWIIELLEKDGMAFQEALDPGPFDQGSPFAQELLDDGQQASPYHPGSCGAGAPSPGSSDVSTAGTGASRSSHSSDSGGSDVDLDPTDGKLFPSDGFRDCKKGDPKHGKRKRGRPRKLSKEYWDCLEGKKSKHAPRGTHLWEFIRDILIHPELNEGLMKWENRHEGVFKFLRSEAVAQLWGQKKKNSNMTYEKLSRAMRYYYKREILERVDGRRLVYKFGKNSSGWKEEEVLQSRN
# Outline: as §1
# [9] = target: CRX (Homo sapiens, UniProt O43186 1-299); settings: protein: recombinant; tags: N-terminal GST; dsDNA, one strand shown
# Sequence of CRX (O43186 whole entry): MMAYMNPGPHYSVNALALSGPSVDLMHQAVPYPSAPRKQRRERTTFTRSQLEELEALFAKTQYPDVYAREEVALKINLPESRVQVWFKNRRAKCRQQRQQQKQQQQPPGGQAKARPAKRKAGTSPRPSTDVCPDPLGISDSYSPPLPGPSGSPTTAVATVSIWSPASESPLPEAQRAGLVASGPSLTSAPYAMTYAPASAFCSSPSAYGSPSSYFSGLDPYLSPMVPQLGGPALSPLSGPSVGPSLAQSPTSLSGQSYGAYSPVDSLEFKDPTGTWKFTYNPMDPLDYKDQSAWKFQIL
# Outline: as §1
# [10] = target: ETV1 (Homo sapiens, UniProt P50549 1-477); settings: protein: recombinant; tags: N-terminal GST; dsDNA, one strand shown
# Sequence of ETV1 (P50549 whole entry): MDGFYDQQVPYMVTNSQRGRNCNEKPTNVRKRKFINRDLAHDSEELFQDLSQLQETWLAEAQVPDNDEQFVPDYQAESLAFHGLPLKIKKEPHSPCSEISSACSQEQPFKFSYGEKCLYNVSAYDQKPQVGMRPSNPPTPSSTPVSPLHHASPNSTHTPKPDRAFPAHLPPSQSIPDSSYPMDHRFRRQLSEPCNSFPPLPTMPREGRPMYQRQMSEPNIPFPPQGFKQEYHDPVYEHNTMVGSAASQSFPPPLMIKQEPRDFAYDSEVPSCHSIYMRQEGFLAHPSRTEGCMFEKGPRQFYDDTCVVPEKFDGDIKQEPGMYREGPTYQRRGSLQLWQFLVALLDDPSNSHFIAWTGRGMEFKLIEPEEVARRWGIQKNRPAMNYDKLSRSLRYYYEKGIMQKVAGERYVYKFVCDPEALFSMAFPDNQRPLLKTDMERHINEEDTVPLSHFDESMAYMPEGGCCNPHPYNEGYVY
# Outline: as §1
sequence,measurement,setting,value
CTTTCT,binding signal,[1],"1.47 fold enrichment (6-mer frequency, TF over GST control)"
same,binding signal,[2],"1.52 fold enrichment (6-mer frequency, TF over GST control)"
same,binding signal,[3],"2.74 fold enrichment (6-mer frequency, TF over GST control)"
same,binding signal,[4],"1.67 fold enrichment (6-mer frequency, TF over GST control)"
same,binding signal,[5],"1.48 fold enrichment (6-mer frequency, TF over GST control)"
same,binding signal,[6],"1.54 fold enrichment (6-mer frequency, TF over GST control)"
same,binding signal,[7],"1.65 fold enrichment (6-mer frequency, TF over GST control)"
same,binding signal,[8],"1.73 fold enrichment (6-mer frequency, TF over GST control)"
same,binding signal,[9],"1.76 fold enrichment (6-mer frequency, TF over GST control)"
same,binding signal,[10],"1.56 fold enrichment (6-mer frequency, TF over GST control)"
